Screens as filed in PubChem BioAssay.
aSyn UTR act = Activators via SNCA 5'UTR binding, MLPCN. alpha-synuclein 5'UTR reporter, activators screen. activity score, % (tested at 7.5 µM), hits read low. 300,000 compounds, 7.1% hits; in the data active = activity score below about -60%
Numbers stand for hits; - = inactive. The list is a sample of the results.

SMILES	aSyn UTR act
COc1cc(C(=O)Nc2ccc3c(c2)nc(C)n3C)cc(OC)c1OC	-92
COCCn1c(C)cc(C(=O)COC(=O)c2ccc([N+](=O)[O-])o2)c1C	-90
CS(=O)(=O)c1ccc2nc(NC(=O)c3cc4ccccc4o3)sc2c1	-167
CN(C)/C=C1\N=C(c2ccc3c(c2)OCO3)OC1=O	-116
CCSc1ncc(/C=N/Nc2ccc(Cl)cc2)n1C	-180.5
C/C(=C\C(=O)c1cccnc1)Nc1ccc(O)cc1	-77
Cc1ccnc(NC(=O)c2cc3ccccc3oc2=O)c1	-202.5
COC(=O)C(Cc1ccc(OC(=O)c2ccc(C(F)(F)F)cc2)cc1)N1Cc2ccccc2C1=O (stereo not given)	-137
CS(=O)(=O)c1cnc2c(-c3ccc(F)cc3)cnn2c1N	-106
Cc1nc(N2CCN(S(=O)(=O)c3ccccc3)CC2)c2cc(-c3ccccc3)sc2n1	-113
O=C(O)C(=O)/C(=C\c1ccccc1)c1ccc2ccccc2n1	-90
COCCNC(=O)c1cc2sc3ccccc3c2s1	-175
O=C(Nc1ccccc1Cl)c1cc2ccccc2o/c1=N\O	-121.3
Cn1cnc2cc(NC(=O)c3ccco3)ccc21	-71
COc1ccc(/C=C/C(=O)Nc2cc(C)nn2-c2nc3ccccc3[nH]2)cc1	-85
CCCNC(=O)c1cccc(COc2ccccc2OC)c1	-106.9
O=[N+]([O-])c1cc(-c2cnc3ccccc3n2)ccc1Cl	-93
COc1ccc(NC(=O)Cn2nnc(-c3ccccc3NC(=O)c3cccs3)n2)cc1	-168.6
Oc1ccc(NCc2ccc(OCc3ccccc3)cc2)cc1	-100.2
O=C(NCCSc1ccccc1)c1ccccc1	-190.6
Cc1cccc2c1-c1sc(C(=O)NCCCN3CCCC(C)C3)cc1CO2 (stereo not given)	-
CCC1CCCCN1CCCNC(=O)c1ccc2nc(N3CCCCC3)sc2c1 (stereo not given)	-280.1
N/C(=N\OC(=O)c1ccccc1F)c1ccc([N+](=O)[O-])cc1	-151
c1ccc(-c2noc(-c3cccc4ccccc34)n2)cc1	-179
Cc1ccc(C(=O)N/N=C/C2=Cc3ccccc3OC2C)cc1 (stereo not given)	-70.9
SMILES	aSyn UTR act
CCSc1ncc(/C=N/Nc2ccc([N+](=O)[O-])cc2)n1C	-193.9
Cc1ccc(/C=N/NC(=O)c2cc(-c3cccnc3)nc3ccccc23)cc1	-
CC(=Nc1cc(C(=O)c2ccccc2)ccc1N)C1=C(O)CC(C)(C)CC1=O	-76
Cc1csc(=N)n1-c1ccc(Cl)cc1	-144
O=C(NCc1ccco1)/C(=C/c1cccc(C(F)(F)F)c1)c1nc2ccccc2[nH]1	-84
CCOC(=O)c1c(C)c(C(=O)Nc2ccc(N(C)C)cc2)c(C)n1CC	-82
O=C(CNC(=O)c1cccs1)c1ccc(Br)cc1	-176
COC(=O)c1ccc(N=Cc2c(C(F)(F)F)[nH]n(C)c2=O)cc1	-65
CCOC(=O)c1ccc(S(=O)(=O)NCCN(CC)CC)cc1	-
O=c1[nH]c(=O)c2nc3c4ccccc4c4ccccc4c3nc2[nH]1	-70
N#CC1=C(N)Oc2ccc3ccccc3c2C1c1cccnc1 (stereo not given)	-
COc1cc(-c2nnn(CC(=O)NC3CCS(=O)(=O)C3)n2)ccc1OCc1ccccc1 (stereo not given)	-126
COc1ccc(/C=C2\OC(=O)c3c(OC)cccc32)cc1OC	-200
COc1ccc(C)cc1NS(=O)(=O)c1ccc(-c2cnc(C3CC3)o2)cc1	-
O=C(Nc1cccnc1Cl)c1ccc2c(Cl)c3c(nc2c1)CCC3	-71
CN(C)c1nc(N)nc(CSc2nc3cc(Cl)ccc3o2)n1	-126
COc1ccccc1NC(CC(=O)c1ccccc1)C(=O)OCC(=O)c1ccc(Br)cc1 (stereo not given)	-130
CC(C)(C)c1nnc(NC(=O)Nc2ccc(Cl)cc2)s1	-114
CCc1ccc(NC(=O)Nc2cccc(OC)c2)cc1	-199
O=C(OCC(F)(F)F)c1cccc(COc2ccc3ccccc3c2)c1	-
Cn1cc(SCC(=O)Nc2ccc3c(c2)OCCO3)c2ccccc21	-78
O=C(Nc1nccs1)c1ccccc1N=Cc1ccccc1	-84
Cc1cccc(NC(=O)c2ccc(C)c(S(=O)(=O)N3CCCCC3)c2)n1	-116.2
Clc1nc2sccn2c1/C=N/n1cnc2ccccc21	-148
S=C(Nc1ccccc1)Nc1ccc(Cl)cc1Cl	-91.2
SMILES	aSyn UTR act
O=C(NCc1cccs1)C(=O)c1c[nH]c2ccccc12	-122.7
COc1cc(/C=C/c2nc(-c3ccccc3O)n[nH]2)cc(OC)c1OC	-117.5
CC(C)(C)C(=O)O/N=C(\N)COc1cccc(Cl)c1	-124.8
Nc1ccc(S(=O)(=O)Nc2nccc(/C=C/c3ccc(Cl)cc3Cl)n2)cc1	-66.8
CSc1nnc2c(n1)c(C)nn2-c1ccc(C)cc1	-180
Cc1ccc(Nc2ncccc2C(=O)O)cc1C	-104.0
CCCC(=O)NC(c1ccccc1)c1ccc2cccnc2c1O (stereo not given)	-
CCN1CCN(c2cc(C)c3cc(NC(=O)c4ccc(C)c(C)c4)ccc3n2)CC1	-
CCOc1ccc(-c2ccc(SCC(=O)NC3CCCCC3)nn2)cc1	-69
C=CCNC(=O)C1CC(=O)N(c2ccc(OCc3ccc(F)cc3)cc2)C1 (stereo not given)	-95.3
Nc1ccc2c(c1)C(=O)c1ccccc1C2=O	-145.4
Cc1c(C(=O)N2CCc3ccccc32)oc2ccccc12	-126
COc1ccc(-c2nc(-c3cccs3)no2)cc1	-
O=C(CSc1nnc2c(n1)[nH]c1ccccc12)Nc1ccc2c(c1)OCO2	-80
COc1ccc(C(=S)Nc2ccc(C)cc2)cc1	-153
CCS(=O)(=O)c1ncc(Cl)c(C(=O)Nc2ccc(S(=O)(=O)N3CCCC(C)C3)cc2)n1 (stereo not given)	-
COc1ccccc1NC(CC(=O)c1ccccc1)C(=O)OCC(=O)c1ccc(F)cc1 (stereo not given)	-235
N/C(=N\OC(=O)/C=C/c1ccccc1Cl)c1cccnc1	-248.2
COc1ccc2c(c1)Cc1sc(NC(C)=O)nc1-2	-169
Clc1cnc(N/N=C/c2cccs2)c(Cl)c1	-193
O=[N+]([O-])c1ccc(O)c(NC(=S)Nc2ccccc2)c1	-156.6
O=c1c(C=NCCCO)c(-c2ccccc2)[nH]n1-c1nc2ccccc2s1	-
COC(=O)c1ccc(COc2ccc(C)cc2[N+](=O)[O-])o1	-129.9
C=CCSc1nnc(-c2sc(-c3ccccc3)nc2C)n1C	-63.8
COc1ccc2cc(CN(CC3CCCO3)S(=O)(=O)c3ccc(C(C)=O)cc3)c(=O)[nH]c2c1 (stereo not given)	-78
SMILES	aSyn UTR act
NS(=O)(=O)c1ccc(NC(=O)/C=C/c2cccc(Cl)c2)cc1	-81
CCOC(=O)/C(C#N)=C/Nc1ccccc1OC	-121.7
Cc1ccccc1OCC(=O)Nc1nc2ccccc2[nH]1	-111
CCCN(CCC)S(=O)(=O)c1ccc(C(=O)Nc2nnc(-c3cccc(OC)c3)o2)cc1	-
CCN(CC)CCNC(=O)c1cc2c(=O)n(CC)c3ccccc3c2s1	-125
Cc1cc(C)c(OCC(=O)Nc2cccc(O)c2)cc1C	-114
O=C(Nc1ccc2oc(-c3ccc(F)cc3)nc2c1)c1ccccc1F	-113
O=C(NCCCN1CCc2ccccc2C1)Nc1ccc(Cl)cc1	-110
N/C(=N\OC(=O)Cc1ccccc1)c1ccccc1Cl	-143
CCCc1ccc(OCc2ccc(C(=O)N3CCSCC3)o2)cc1	-147.7
O=C(Nc1ccc(F)cc1)c1ccc2nsnc2c1	-175
Brc1cccc(-c2nc(-c3ccncc3)no2)c1	-100
COCCn1c(C)cc(C(=O)CSc2nnc(C)s2)c1C	-
COc1ccccc1NC(=O)c1cc2ccccc2o1	-91.6
COc1ccc(-c2ccc(SCC(=O)NC3CCCCC3)nn2)cc1	-83
O=C(Nc1ccc(OC(F)F)c(Cl)c1)c1cccc(OC(F)F)c1	-82.5
COc1ccc2nc(Cl)c(/C=N/Nc3ccccn3)cc2c1	-88
CC(C)(C)C(=O)/C(=C/c1ccc(Cl)cc1)n1cncn1	-173.2
